The list is not random: actives were taken first. Their share in the collection is about 4.1%.
aSyn UTR inh: 5' untranslated region of α-synuclein, MLPCN primary screen; alpha-synuclein 5'UTR reporter, inhibitor activity; inhibition, % (tested at 7.5 µM); 300,000 compounds, 0.82% hits; in the data active = inhibition above about 60%;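 note: H4 neuroglioblastoma cells stably carrying SNCA 5'UTR luciferase fusion; 0% = DMSO wells and 100% = positive control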
Gli-Sufu block: antagonists of Gli-Sufu signaling | Sufu-KO-LIGHT fibroblasts, Gli luciferase reporter luminescence | inhibition, % at 5 µM | 340,000 compounds, 0.74% hits | AID 588413;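 active = inhibition above about 55%, limit read from the data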;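 note: 0% = DMSO-treated cells and 100% = wells with medium but no cells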
Jurkat NFkB inh: inhibitors of the PMA/ionomycin-induced NF-kB reporter in Jurkat cells. inhibition, % at 4 µM. AID 435003. PMA/ionomycin-induced NF-kB luciferase reporter, luminescence. 330,000 compounds, 0.53% hits; in the data active = inhibition above about 50%
Mdm2-MdmX inh: disrupts the human Mdm2-MdmX interaction; inhibition, % at 8 µM; AID 485346; SaOS-2 split-luciferase Mdm2/MdmX complementation, luminescence; 330,000 compounds, 3% hits;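 active = inhibition of at least 50% at 8 µM in the primary screen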
Target sequence (O15151 whole entry, looked up): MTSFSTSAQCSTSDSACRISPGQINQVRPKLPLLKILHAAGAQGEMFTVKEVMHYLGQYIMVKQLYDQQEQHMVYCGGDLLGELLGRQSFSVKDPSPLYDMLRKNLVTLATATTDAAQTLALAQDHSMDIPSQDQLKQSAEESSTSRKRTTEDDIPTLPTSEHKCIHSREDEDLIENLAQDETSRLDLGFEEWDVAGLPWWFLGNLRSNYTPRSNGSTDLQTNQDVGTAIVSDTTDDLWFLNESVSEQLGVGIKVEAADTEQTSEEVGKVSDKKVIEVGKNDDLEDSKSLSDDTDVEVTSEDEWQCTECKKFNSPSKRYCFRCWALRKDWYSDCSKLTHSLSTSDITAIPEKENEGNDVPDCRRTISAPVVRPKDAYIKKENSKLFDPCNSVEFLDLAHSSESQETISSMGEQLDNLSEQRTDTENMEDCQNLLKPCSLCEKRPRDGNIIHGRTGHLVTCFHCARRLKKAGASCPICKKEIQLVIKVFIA
Target sequence (Q00987 whole entry, looked up): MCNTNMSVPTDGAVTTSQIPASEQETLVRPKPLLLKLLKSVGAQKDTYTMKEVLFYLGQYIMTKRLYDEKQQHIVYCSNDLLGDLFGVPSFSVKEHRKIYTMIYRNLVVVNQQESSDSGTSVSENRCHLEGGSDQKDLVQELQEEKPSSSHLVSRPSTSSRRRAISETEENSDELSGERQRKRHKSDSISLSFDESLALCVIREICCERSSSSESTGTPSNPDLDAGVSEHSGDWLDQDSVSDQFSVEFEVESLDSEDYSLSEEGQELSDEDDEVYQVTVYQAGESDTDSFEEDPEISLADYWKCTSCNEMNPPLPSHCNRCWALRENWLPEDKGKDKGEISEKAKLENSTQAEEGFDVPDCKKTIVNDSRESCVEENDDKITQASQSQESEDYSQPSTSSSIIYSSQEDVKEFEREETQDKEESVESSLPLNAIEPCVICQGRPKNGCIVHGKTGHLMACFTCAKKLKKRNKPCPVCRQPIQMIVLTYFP
697 NFkB inh: lowers PMA/ionomycin-induced NF-kB signal in 697 B cells; inhibition, % at 4 µM; 697 B-cell NF-kB luciferase reporter, 16 h; 330,000 compounds, 0.33% hits; in the data active = inhibition above about 35%
KLF5 inh: inhibitors of KLF5 expression | DLD-1 KLF5 promoter-luciferase reporter, luminescence | inhibition, % at 5 µM | 290,000 compounds, 0.23% hits | AID 1700;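 active = inhibition above a per-plate limit of that plate's mean compound inhibition plus 3 SD, cut at about 60% in these data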;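 note: 0% = DMSO wells and 100% = LY294002 at 200 µM; higher means less KLF5 promoter-driven luciferase light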
Mdm2-MdmX conf: confirmation of human Mdm2/MdmX interaction inhibitors; Mdm2-MdmX binding, luminescent assay; 10,000 compounds, 55% hits; AID 489028; inhibition, % at 8 µM; shares compounds with Mdm2-MdmX inh; in the data active = inhibition above about 40%
Full FLuc ctr: inhibits full-length luciferase, flagging false Mdm2/MdmX hits | inhibition, % at 8 µM | SaOS-2 full-length luciferase counterscreen, luminescence | shares compounds with Mdm2-MdmX inh | AID 504607 | 6,200 compounds, 77% hits;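 active = mean inhibition at 8 µM reaching about 37%, which flags the compound as non-specific, limit read from the data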;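 note: p53-null SaOS-2 cells with luciferase driven by a doxycycline-inducible promoter; compound on cells about two nights before reading with doxycycline added after day one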
* hit, by the source's call; nt = no result shown.

SMILES	aSyn UTR inh	Gli-Sufu block	Jurkat NFkB inh	Mdm2-MdmX inh	697 NFkB inh	KLF5 inh	Mdm2-MdmX conf	Full FLuc ctr
Cc1ccc(/C(N)=N/OC(=O)c2ccc(F)cc2)cc1	-194	-68	-95	59*	-100	-91	16	nt
CN1CCN(C(=O)CCCN2C(=O)/C(=C/c3ccccc3)SC2=S)CC1	-55	-3	-2	52*	-16	-22	34	31
Cc1ccc(C)c(C(=O)CN2C(=O)c3ccccc3S2(=O)=O)c1	42	27	-14	68*	-48	-36	60*	100*
Cc1ccc(NC2=C(N3CCCCC3)C(=O)c3ccccc3C2=O)cc1	-45	15	-1	35	3	17	nt	nt
O=C(Nc1cccc2c1CCCC2)c1ccc(Cl)c([N+](=O)[O-])c1	-20	-1	11	56*	32	11	27	nt
O=C(COC(=O)COc1cccc(C(F)(F)F)c1)NC(=O)NC1CCCCC1	16	-12	-1	-13	-3	nt	nt	nt
Cc1ccc(Cl)cc1N1CCN(C(=O)c2cn(C)c(=O)c3c2c2ccccc2n3C)CC1	45	7	38	69*	-13	6	63*	42*
Cc1cc(C)c2sc(N(CCCN(C)C)C(=O)c3ccc(S(=O)(=O)N4CCCc5ccccc54)cc3)nc2c1	-1	0	19	99*	-10	nt	57*	73*
NC1=NC[C@H](Cc2ccccc2)N1CCCCC1CCCCC1	-16	58*	3	78*	-42	nt	30	nt
Cn1nc(C(F)(F)F)c(-c2ccc(Br)cc2)c1NC(=O)Nc1ccc(F)cc1F	16	3	18	91*	-5	-3	50*	39*
CC1=NN(C(N)=S)C(=O)C1N=Nc1ccc(Cl)cc1 (centres undefined)	-143	-63	-74	-80	-230	-146	nt	nt
CCc1ccc(/C(C)=N/NC(=O)CNC(=O)/C=C/c2ccco2)cc1	-8	3	8	8	3	nt	nt	nt
C=C(CC1([C@@H](NP(=O)(c2ccccc2)c2ccccc2)[C@H]2C[C@@H]2CCCC)CC1)c1ccccc1	-16	27	0	59*	16	1	23	nt
O=C(Nc1ccc(N2CCOCC2)cc1)c1cnsn1	106*	30	47	70*	29	16	68*	32
CN(Cc1ccccc1)C(=O)c1ccc(NC(=O)C2CCN(C(=O)OC(C)(C)C)CC2)cc1	nt	45	8	76*	-76	nt	59*	32
COc1cc(OC)c2c(-c3cccc(-c4ccc(C(C)=O)cc4)c3)cc(=O)oc2c1	nt	12	nt	69*	-36	nt	68*	71*
Cc1cc2nc(/N=C(\N)NC(=O)C(C)C)nc(C)c2cc1C	29	6	27	56*	14	-7	38	84*
COc1ccc(C(=O)Oc2cc3c4c(c2)C(C)=CC(C)(C)N4C(=O)C3=O)cc1OC	18	-19	21	67*	21	-20	24	nt
CC1CCCCN1C(=O)c1cccc(NC2=C(Cl)C(=O)N(Cc3ccccc3)C2=O)c1 (centres undefined)	nt	2	-3	76*	22	nt	28	nt
Cc1cc(NS(=O)(=O)c2ccc(NC(=O)Cc3ccc(Cl)c(Cl)c3)cc2)no1	nt	-4	-20	21	9	nt	nt	nt
CN(C(=O)c1ccc(Br)o1)C1CCS(=O)(=O)C1 (centres undefined)	8	0	2	10	7	10	nt	nt
O=C(NCc1cccnc1)/C(=C/c1ccc(-c2ccc(Cl)cc2)o1)S(=O)(=O)c1ccccc1	-79	5	31	82*	26	17	100*	52*
CC1(C)CC(NC(=O)c2cccc(S(=O)(=O)N(Cc3ccccc3)c3ccccc3)c2)CC(C)(C)N1	-30	21	18	95*	-12	nt	59*	61*
Cc1nn(CC(=O)NCCCN2CCC(Cc3ccccc3)CC2)c(=O)c2cc(-c3ccccc3)nn12	-8	-24	12	96*	-2	-8	69*	41*
O=C(COc1ccc(Br)cc1)OCCN1CCCCC1	1	-10	13	12	11	-34	nt	nt
SMILES	aSyn UTR inh	Gli-Sufu block	Jurkat NFkB inh	Mdm2-MdmX inh	697 NFkB inh	KLF5 inh	Mdm2-MdmX conf	Full FLuc ctr
O=C(CCC(=O)N1CCOc2ccc(Cl)cc21)NCCCN1CCC(Cc2ccccc2)CC1	23	-11	12	83*	2	-31	50*	95*
COc1ccc(CN2CCN(C(c3ccc(F)cc3)c3ccc(F)cc3)CC2)c(OC)c1OC	-3	-7	-6	81*	3	nt	45*	69*
Cn1cc([N+](=O)[O-])c(C(=O)NNC(=O)c2ccc([N+](=O)[O-])cc2Cl)n1	30	-4	-5	12	-7	8	nt	nt
N#Cc1c(N2CCCCC2)nc(N2CCCCC2)c2c1CCN(Cc1ccccc1)C2	-3	14	5	53*	-2	-25	24	nt
Cc1ccc(NC(=O)COc2ncnc3cc([N+](=O)[O-])ccc23)cc1S(=O)(=O)N1CCOCC1	22	3	6	5	-1	9	nt	nt
CC(NC(=O)Nc1nnc(C(F)(F)F)s1)(C(F)(F)F)C(F)(F)F	47	-7	11	95*	-90	45	59*	33
COc1ccc(-c2cn3c(C)c(C(=O)Nc4ccncc4)sc3n2)cc1	-34	13	-4	25	-44	-61	nt	nt
Cc1cccc(C(=O)Nc2cccc(S(=O)(=O)NCc3ccco3)c2)c1	nt	2	11	8	17	nt	nt	nt
CCN(C(=O)c1cc2c(=O)[nH]c3ccc(C)cc3c2s1)c1cccc(C)c1	-217	-2	44	50	-32	-25	52*	64*
Cc1ccc(/C=C2\SC(=S)N(CCC(=O)NNC(=O)c3ccc(O)cc3)C2=O)cc1	-1	-1	9	1	15	-38	nt	nt
Cc1cc(NC(=O)c2cc(-c3ccccn3)nc3ccc(Br)cc23)no1	44	2	4	66*	-8	-8	23	nt
COc1ccc(-c2cc(C(=O)NCc3ccco3)c3ccccc3n2)cc1OC	-20	-1	-5	-12	22	nt	nt	nt
CCCCC1(Cc2cccc([N+](=O)[O-])c2)C(=O)N(c2ccccc2)N(c2ccccc2)C1=O	22	11	6	25	13	-13	nt	nt
Cc1ccc(/C=N/NC(=O)c2nnn(-c3nonc3N)c2-c2ccc3c(c2)OCO3)s1	-13	-3	-3	-15	-22	-6	nt	nt
COc1ccc(CCn2c(C)cc(C(=O)CSc3nnnn3-c3ccccc3)c2C)cc1OC	28	15	5	59*	22	-40	7	nt

Assay outcomes: PubChem, several laboratories
